Consider eight molecules from PubChem BioAssay (EPA / NIEHS).

Each structure is given as a SMILES string. Inconclusive results are not listed. The source made the active and inactive calls. Rule for the calls, unless noted: active = hit-call score of the fitted dose curve at least 0.9, where 1 is the maximum; inactive = score below 0.9.

Assay [1] is described as follows: CCTE_Simmons_MITO_inhib_resp_rate: CCTE's HepG2 Seahorse XF Respirometric Screening Assay at Inhibited Respiratory State [full ETC block], Simmons Lab (AID 2284006). As to conditions: actives raise or lower the signal. A digest of the protocol:
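Test chemicals at seven final concentrations (125 nM–100 uM) in three biological replicates, with DMSO as vehicle. HepG2 oxygen consumption was then tracked on a Seahorse XF96 for 72 min through FCCP and rotenone/antimycin A phases, with the inhibited-phase rate as the endpoint.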

Assay [2] in a line: CCTE_Simmons_MITO_viability: CellTiter-Glo Viability Assessment for CCTE's HepG2 Seahorse XF Respirometric Screening Assay [post-hoc], Simmons Lab (AID 2284007; active = hit-call score of the fitted dose curve at least 0.9, where 1 is the maximum). A digest of the protocol: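 Post-hoc viability check on the HepG2 respirometry plates: luciferase-based ATP signal measured once, after 90 min compound exposure spanning 125 nM–100 uM final. Activity was referenced to DMSO as baseline.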
For orientation: Cellular ATP, detected with luciferase, serves as a proxy for viable cell number.

A short description of assay [3]: CCTE_Harrill_HTTr_Viability_MCF7: CCTE's 6-hour Cell Viability Assessment for the High-Throughput Transcriptomics (HTTr) Platform, in MCF-7 cells cultured in DMEM + 10% fetal bovine serum, Harrill Lab (AID 2284010). A digest of the protocol: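 Eight-point concentration series, six-hour exposure. Propidium iodide exclusion imaged to assess membrane integrity as a cytotoxicity readout; bidirectional fitting was done with DMSO as negative control and activity baseline.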

A short description of assay [4]: CCTE_Harrill_HTTr_Apoptosis_MCF7: CCTE's 6-hour Apoptosis Assessment for the High-Throughput Transcriptomics (HTTr) Platform, in MCF-7 cells cultured in DMEM + 10% fetal bovine serum, Harrill Lab (AID 2284011). A digest of the protocol: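 Cells are dosed with test chemicals at eight concentrations and imaged 6 hours later for caspase-3/7 activity using a green fluorogenic detection reagent. Activity is fitted in both directions against DMSO controls.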

Assay [5] in a line: CCTE_Harrill_HTTr_CellCount_MCF7: CCTE's Cell Proliferation Assessment for the High-Throughput Transcriptomics (HTTr) Platform, Harrill Lab (AID 2284012; active = hit-call score of the fitted dose curve at least 0.9, where 1 is the maximum;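 note: intended direction is loss of nuclei count meaning fewer cells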). A digest of the protocol: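 For this full-screen endpoint, MCF-7 cultures received eight compound dilutions for six hours. Well nuclei counts from Hoechst imaging were analyzed relative to DMSO.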
Assay [6] in a line: CCTE_Shafer_MEA_acute_firing_rate_mean: CCTE's Neural Acute Assay for Mean Firing Rate, Shafer Lab (AID 2284009).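 Note: analyzed for loss of signal so actives lower firing rate relative to DMSO.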 The method in brief: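 Primary rat cortical neurons on 16-electrode MEA wells were exposed on DIV 13 or 15 to compound (0.03-40 uM). Spike counts per recording time, averaged over electrodes, were compared between 40-min baseline and 40-min post-exposure recordings as percent change.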

Assay [7] can be described thus: CCTE_Shafer_MEA_acute_burst_duration_mean: CCTE's Neural Acute Assay for Mean Burst Duration, Shafer Lab (AID 2284014).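 Note: hits are decreases in mean burst duration relative to DMSO controls.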 A digest of the protocol:
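Mean burst duration was compared between a 40 min baseline and a 40 min recording in the presence of compound (0.03-40 uM, 37 C), giving percent change per well. Cultures were rat cortical neurons at DIV 13 or 15; wells needed ≥10 active electrodes.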

Assay [8] is described as follows: CCTE_Shafer_MEA_acute_per_burst_spike_number_mean: CCTE's Neural Acute Assay for Average Number of Spikes Per Burst, Shafer Lab (AID 2284015).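 Note: hits are decreases in mean spikes per burst versus baseline.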 A digest of the protocol: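 Percent change in mean spikes per single-electrode burst is compared between a 40 min baseline and a 40 min recording with compound (0.03-40 uM). Cultures were rat cortical neurons on MEA plates at DIV 13 or 15, recorded at 37 C, with DMSO as the negative control.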

A short description of assay [9]: CCTE_Shafer_MEA_acute_interburst_interval_mean: CCTE's Neural Acute Assay for Mean Interburst Interval, Shafer Lab (AID 2284016).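 Note: percent change of mean interburst interval versus each well's own pre-dose baseline; curves fitted for decrease in interburst interval relative to DMSO.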 A digest of the protocol: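 Percent change in mean single-electrode interburst interval was calculated per well from 40 min recordings before and after compound (0.03-40 uM). Recordings were made at 37 C on rat cortical cultures at DIV 13 or 15, with spikes detected at 8x rms threshold.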

Assay [10] is described as follows: CCTE_Shafer_MEA_acute_burst_percentage_mean: CCTE's Neural Acute Assay for Percentage of Spikes in a Burst, Shafer Lab (AID 2284017).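 For AC50: curve fitted for loss of signal so potency reflects decreased burst percentage.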 The method in brief: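 Well-level mean burst percentage from a 40-min recording after compound (0.03-40 uM) expressed as percent change from a 40-min baseline at 37C. Cultures: primary rat cortical neurons on MEA, dosed on DIV 13 or 15; fitted downward relative to DMSO.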

Assay [11] can be described thus: CCTE_Shafer_MEA_acute_burst_percentage_std: CCTE's Neural Acute Assay for Standard Deviation of Burst Percentage, Shafer Lab (AID 2284018).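 Note: fitted in the negative direction so actives lower burst percentage SD.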 A digest of the protocol: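 Value is percent change from baseline in the across-electrode SD of spikes-in-bursts percentage, wells with >/= 10 active electrodes. Acute 40-min exposure to 0.03-40 uM on DIV 13 or 15 rat cortical cultures, recorded at 37 C after 40-min baseline.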

Assay [12] is described as follows: CCTE_Shafer_MEA_acute_per_network_burst_spike_number_mean: CCTE's Neural Acute Assay for Average Number of Spikes in a Network Burst, Shafer Lab (AID 2284019). The method in brief: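 Percent change from baseline in mean spikes per network burst, spikes detected at 8x rms noise. Each compound at 0.03-40 uM in at least three wells of rat cortical cultures, recorded 40 min before and 40 min during exposure.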

Assay [13] can be described thus: CCTE_Shafer_MEA_acute_per_network_burst_spike_number_std: CCTE's Neural Acute Assay for Standard Deviation of Number of Spikes in a Network Burst, Shafer Lab (AID 2284020).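 Note: fitted for decrease in spike-number SD versus DMSO so actives lower it.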 The method in brief:
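Endpoint: percent change from 40 min baseline in standard deviation of spikes per network burst, after 40 min compound exposure (0.03-40 uM, 37 C). Cortical rat neurons on MEA at DIV 13 or 15; spikes detected at 8x rms noise, 300-5000 Hz band-pass.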

Assay [14] in a line: CCTE_Shafer_MEA_acute_per_network_burst_electrodes_number_mean: CCTE's Neural Acute Assay for Mean Number of Electrodes in a Network Burst, Shafer Lab (AID 2284021).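 Note: curves fitted for decreases only so hits reduce electrodes per burst.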 A digest of the protocol:
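Cultures of rat cortex neurons were exposed on DIV 13 or 15 to compounds at 0.03-40 uM in at least three wells each. Activity over 40 min before and 40 min after exposure at 37 C gave the percent change in electrodes per network burst.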

Assay [15] in a line: CCTE_Shafer_MEA_acute_network_burst_percentage: CCTE's Neural Acute Assay for Percentage of Network Bursts, Shafer Lab (AID 2284022).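 For outcome: rat primary cortical neuron networks on multiwell MEA recorded 40 min.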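 Note: curves fitted for loss so actives lower network burst percentage.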 A digest of the protocol: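 Cortical neurons from rat were grown over microelectrode arrays and used on day 13 or 15 in vitro. Wells with at least 10 active electrodes received test chemical at 0.03-40 uM. Activity during 40 min of exposure was compared with the preceding 40-min baseline.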

The nature of assay [16]: CCTE_Shafer_MEA_acute_cross_correlation_area: CCTE's Neural Acute Assay for Area of Cross Correlation, Shafer Lab (AID 2284024).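 Note: rat primary cortical neuron networks on 48-well MEA at DIV 13 or 15 with 40 min exposure; area under pooled inter-electrode spike cross-correlation near zero lag as percent change from own baseline; curves fitted for loss of cross-correlation area so actives lower synchrony.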 The method in brief: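 Acute exposure of mature rat cortical networks (day 13 or 15 post-plating) to 0.03-40 uM compound. Spontaneous spiking on MEA, 40 min pre- and post-dose at 37 C.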
The nature of assay [17]: CCTE_Shafer_MEA_acute_cross_correlation_HWHM: CCTE's Neural Acute Assay for Cross Correlation at Half Width at Half Maximum, Shafer Lab (AID 2284026).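 For outcome: spontaneous network firing of rat primary cortical neurons on multiwell microelectrode arrays.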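 Note: percent change per well from pre-dose baseline in spike cross-correlogram half width; hits are a decrease in cross-correlogram half width relative to DMSO.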 The method in brief:
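Primary cortex (rat), MEA, DIV 13/15; compound 0.03-40 uM; 40 min pre + 40 min post at 37 C; spike threshold 8x rms; wells need ≥10 active electrodes; endpoint = % change in cross-correlogram HWHM vs baseline, DMSO negative control.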

Assay [18] is described as follows: CCTE_Shafer_MEA_acute_synchrony_index: CCTE's Neural Acute Assay for Synchrony, Shafer Lab (AID 2284027).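 Note: network synchrony index of spontaneous spiking in primary rat cortical neurons on MEAs; fitted for loss of signal so actives lower synchrony relative to DMSO.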 The method in brief: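 Acute exposure of rat primary cortical neurons (DIV 13 or 15) at 0.03-40 uM. Synchrony index, 40 min before vs after, as % change relative to DMSO control.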
The target of assay [19] is Estrogen receptor (Homo sapiens) (UniProt P03372). Kind of assay: CCTE_Deisenroth_AIME_96WELL_LUC_Active: CCTE's 96-well Estrogen Receptor Transactivation Assay with AIME metabolic competence (ERTA luciferase; metabolism positive), Deisenroth Lab (AID 2284023; active = hit-call score of the fitted dose curve at least 0.9, where 1 is the maximum). The method in brief:
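Metabolism-positive mode: induced rat hepatic S9 in alginate microspheres conditions test solutions (0.002 - 200 uM, 10 points) for 2 hours. VM7Luc4E2 ER luciferase reporter cells then exposed 24 h; positive-direction fit against 17beta-estradiol, n=4 typical.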

Assay [20] shares this target. Kind of assay: CCTE_Deisenroth_AIME_96WELL_LUC_Inactive: CCTE's 96-well Estrogen Receptor Transactivation Assay without AIME metabolic competence (ERTA luciferase; metabolism negative), Deisenroth Lab (AID 2284025; active = hit-call score of the fitted dose curve at least 0.9, where 1 is the maximum). The method in brief:
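Metabolism-negative arm: chemicals (0.002–200 uM, 10 points) incubated 2 h with alginate-water microspheres, then medium moved onto VM7Luc4E2 cells for 24 h luciferase read-out. Positive direction vs 17beta-estradiol; n≥4 experiments.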

Chain of Estrogen receptor (Homo sapiens) (P03372 whole entry, looked up): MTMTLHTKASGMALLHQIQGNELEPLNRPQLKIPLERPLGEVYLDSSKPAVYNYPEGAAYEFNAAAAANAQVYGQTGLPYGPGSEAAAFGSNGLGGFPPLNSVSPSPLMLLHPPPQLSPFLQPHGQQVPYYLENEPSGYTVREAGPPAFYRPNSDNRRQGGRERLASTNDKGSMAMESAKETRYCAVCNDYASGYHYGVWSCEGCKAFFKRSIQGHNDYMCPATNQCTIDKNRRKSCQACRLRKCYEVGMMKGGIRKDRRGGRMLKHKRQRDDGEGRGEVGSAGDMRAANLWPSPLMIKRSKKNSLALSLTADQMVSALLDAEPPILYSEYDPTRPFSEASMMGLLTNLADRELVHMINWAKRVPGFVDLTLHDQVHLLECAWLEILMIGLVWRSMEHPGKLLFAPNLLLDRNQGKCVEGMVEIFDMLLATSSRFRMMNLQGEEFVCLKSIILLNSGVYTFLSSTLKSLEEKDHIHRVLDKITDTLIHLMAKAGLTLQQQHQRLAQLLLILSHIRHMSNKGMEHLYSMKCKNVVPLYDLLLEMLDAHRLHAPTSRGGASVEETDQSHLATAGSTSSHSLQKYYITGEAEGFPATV

As for `CCCCOC(=O)[C@@H](C)Oc1ccc(Oc2ccc(C(F)(F)F)cn2)cc1`, the call in [1], in [2], in assay [3], in [4] and in assay [5] was inactive.
As for `CCCCOC(=O)C(C)Oc1ccc(Oc2ccc(C(F)(F)F)cn2)cc1` (stereo not given), the molecule was called inactive in assay [1], in [2], in [3] and in [4].
Take `C#CCOC(=O)[C@@H](C)Oc1ccc(Oc2ncc(Cl)cc2F)cc1`: the outcome in assay [6], in assay [3], in [4], in assay [7], in assay [8] and in assay [9] was inactive. Also, the molecule was called inactive in assay [10], in assay [11], in [12], in assay [13], in [14] and in assay [15]. For the same molecule, the result in [16], in assay [17] and in assay [18] was inactive.
For the molecule `CCCN(CCC)c1c([N+](=O)[O-])cc(C(F)(F)F)c(N)c1[N+](=O)[O-]`, the molecule was called inactive in [6], in assay [4], in assay [5], in [7], in assay [8] and in [9]. The outcome in assay [10], in assay [12], in [13], in assay [14], in assay [15] and in [16] was inactive. Further, the result in assay [17] and in assay [18] was inactive. For the same molecule, the AC50 (in general, the concentration at which the activity in the assay is half-maximal) in assay [3] is 68.1 µM (active); in assay [11] it was 31.1 µM (active).
For the molecule `O=C(c1ccccc1)C1CCCCC1`, the result in assay [6], in [7], in [8], in [9], in assay [11] and in assay [12] was inactive. The molecule was called inactive in assay [13], in assay [14], in [15], in assay [16] and in assay [18]. Further, the concentration at half-maximal activity (AC50) in assay [10] is 20 µM (active); in assay [17], 8.12 µM (active).
As for `COC(=O)c1ccccc1C(=O)O`, the result in assay [6], in assay [3], in [4], in assay [5], in assay [7] and in assay [8] was inactive. The result in assay [9], in assay [10], in assay [11], in assay [12], in [13] and in [14] was inactive. Further, the result in assay [15], in [16], in assay [17] and in assay [18] was inactive.
In the case of `CC1(C)C(C=C(Cl)Cl)C1C(=O)OCc1cccc(Oc2ccccc2)c1` (stereo not given), the outcome in assay [6], in assay [3], in assay [4], in [7], in assay [9] and in assay [11] was inactive. Also, the result in assay [12], in assay [13], in assay [16] and in assay [17] was inactive. Further, the AC50 in assay [10] was 20 µM (active); in assay [14] it was 6 µM (active); in assay [15], 20 µM (active); in assay [19], 65.9 µM (active); in assay [20], 75.6 µM (active); in assay [18] it was 34.7 µM (active).
For `CCNc1nc(N)nc(Cl)n1`, the call in assay [6], in assay [3], in assay [4], in [7], in [8] and in assay [9] was inactive. In addition, the result in assay [10], in assay [11], in [12], in assay [13], in assay [14] and in assay [15] was inactive. Further, the call in assay [16], in assay [17] and in assay [18] was inactive.
